Measured values taken from the supplement of paper PMC12067093, “Discovery and optimisation of a covalent ligand for TRIM25 and its application to targeted protein ubiquitination” (Chemical Science, 2025).
The full data set covers some 21,000 targets. This sample favours those with the largest changes.

Compound: CC1Cc2ccccc2N1C(=O)C1CCCN(C1)C(=O)CCl (mixture of isomers) [TRIM25 ligand 11 (diastereomer mixture)]
Test: probe-labelled cysteine peptide fold change vs DMSO (competition) (log2 fold change); higher = less target engagement (more negative = stronger competition)
Conditions: THP-1, incubation time: 4 h
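Note: competitive chemoproteomic profiling in live THP-1 cells with an iodoacetamide desthiobiotin (IA-DTB) probe, comparing probe-labelled peptide intensities in compound-treated cells against DMSO-treated controls.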

Sequence of UniProt Q96RL1 (Q96RL1 whole entry, looked up): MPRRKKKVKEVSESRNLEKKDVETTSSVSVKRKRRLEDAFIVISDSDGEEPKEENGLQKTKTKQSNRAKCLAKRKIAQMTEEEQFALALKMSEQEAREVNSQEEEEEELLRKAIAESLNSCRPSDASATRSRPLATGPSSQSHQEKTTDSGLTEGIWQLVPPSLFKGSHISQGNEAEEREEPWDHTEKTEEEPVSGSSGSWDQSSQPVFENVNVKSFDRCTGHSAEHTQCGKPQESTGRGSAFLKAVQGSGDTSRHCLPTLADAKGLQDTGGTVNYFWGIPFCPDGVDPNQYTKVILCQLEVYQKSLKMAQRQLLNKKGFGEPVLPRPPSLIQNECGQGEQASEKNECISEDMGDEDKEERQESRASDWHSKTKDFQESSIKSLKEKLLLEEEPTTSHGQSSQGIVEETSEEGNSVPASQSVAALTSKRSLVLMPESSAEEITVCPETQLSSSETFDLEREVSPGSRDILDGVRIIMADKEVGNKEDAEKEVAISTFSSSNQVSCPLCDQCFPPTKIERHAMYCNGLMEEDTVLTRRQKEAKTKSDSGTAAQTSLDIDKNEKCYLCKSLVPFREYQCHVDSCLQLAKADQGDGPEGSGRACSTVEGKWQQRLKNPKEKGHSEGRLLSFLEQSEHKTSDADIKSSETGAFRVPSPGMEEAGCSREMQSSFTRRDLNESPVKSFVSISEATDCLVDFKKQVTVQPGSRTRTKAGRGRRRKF
Sequence of UniProt P41226 (P41226 whole entry, looked up): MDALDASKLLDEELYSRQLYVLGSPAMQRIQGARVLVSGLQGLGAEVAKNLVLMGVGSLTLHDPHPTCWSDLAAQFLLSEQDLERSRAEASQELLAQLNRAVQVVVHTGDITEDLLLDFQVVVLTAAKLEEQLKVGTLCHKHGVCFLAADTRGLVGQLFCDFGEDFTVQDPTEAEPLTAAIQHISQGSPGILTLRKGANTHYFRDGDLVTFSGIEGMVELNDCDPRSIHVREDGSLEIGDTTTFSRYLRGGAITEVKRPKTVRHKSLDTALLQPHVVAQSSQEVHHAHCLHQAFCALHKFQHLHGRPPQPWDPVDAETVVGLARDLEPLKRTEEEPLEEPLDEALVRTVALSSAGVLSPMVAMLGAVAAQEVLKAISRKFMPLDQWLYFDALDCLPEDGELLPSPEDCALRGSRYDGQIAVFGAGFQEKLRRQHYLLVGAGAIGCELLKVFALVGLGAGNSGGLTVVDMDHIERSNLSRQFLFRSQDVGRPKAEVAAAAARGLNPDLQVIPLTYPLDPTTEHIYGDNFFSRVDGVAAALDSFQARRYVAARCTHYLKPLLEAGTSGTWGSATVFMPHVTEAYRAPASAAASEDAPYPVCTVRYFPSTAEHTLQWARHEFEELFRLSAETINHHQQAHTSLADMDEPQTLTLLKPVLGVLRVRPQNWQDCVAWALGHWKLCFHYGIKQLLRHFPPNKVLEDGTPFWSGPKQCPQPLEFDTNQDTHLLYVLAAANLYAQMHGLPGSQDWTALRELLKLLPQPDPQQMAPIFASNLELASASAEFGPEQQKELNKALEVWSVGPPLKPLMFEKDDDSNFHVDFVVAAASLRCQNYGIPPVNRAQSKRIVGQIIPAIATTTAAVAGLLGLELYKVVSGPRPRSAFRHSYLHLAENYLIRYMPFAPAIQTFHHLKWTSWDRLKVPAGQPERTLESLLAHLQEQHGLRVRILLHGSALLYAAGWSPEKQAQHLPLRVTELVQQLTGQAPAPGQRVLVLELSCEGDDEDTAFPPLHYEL
Sequence of UniProt Q9H3U1 (Q9H3U1 whole entry, looked up): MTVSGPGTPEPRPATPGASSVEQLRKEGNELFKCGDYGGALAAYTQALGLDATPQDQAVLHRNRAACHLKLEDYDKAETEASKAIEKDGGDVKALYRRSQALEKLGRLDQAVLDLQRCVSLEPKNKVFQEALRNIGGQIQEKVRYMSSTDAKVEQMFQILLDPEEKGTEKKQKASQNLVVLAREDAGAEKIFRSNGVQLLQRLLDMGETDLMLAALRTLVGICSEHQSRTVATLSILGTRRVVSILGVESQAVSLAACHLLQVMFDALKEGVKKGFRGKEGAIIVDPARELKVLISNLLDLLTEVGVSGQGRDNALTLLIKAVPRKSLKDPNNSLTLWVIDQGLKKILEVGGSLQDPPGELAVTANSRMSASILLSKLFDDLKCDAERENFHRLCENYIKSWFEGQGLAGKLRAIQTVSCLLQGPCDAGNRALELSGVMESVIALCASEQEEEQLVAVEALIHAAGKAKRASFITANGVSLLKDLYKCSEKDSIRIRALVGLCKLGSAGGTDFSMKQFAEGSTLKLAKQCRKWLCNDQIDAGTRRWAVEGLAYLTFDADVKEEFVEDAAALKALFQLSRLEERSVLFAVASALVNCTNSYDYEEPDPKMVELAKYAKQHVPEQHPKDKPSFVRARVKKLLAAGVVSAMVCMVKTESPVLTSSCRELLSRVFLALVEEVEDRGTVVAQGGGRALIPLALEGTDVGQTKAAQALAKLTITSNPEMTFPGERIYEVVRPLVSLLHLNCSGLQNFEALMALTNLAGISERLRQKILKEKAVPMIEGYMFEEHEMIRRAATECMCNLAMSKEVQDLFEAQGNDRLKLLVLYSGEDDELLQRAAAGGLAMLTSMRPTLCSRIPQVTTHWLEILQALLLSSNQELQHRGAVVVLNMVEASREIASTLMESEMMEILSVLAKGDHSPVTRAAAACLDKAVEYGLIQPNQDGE
Sequence of UniProt Q9BZF9 (Q9BZF9 whole entry, looked up): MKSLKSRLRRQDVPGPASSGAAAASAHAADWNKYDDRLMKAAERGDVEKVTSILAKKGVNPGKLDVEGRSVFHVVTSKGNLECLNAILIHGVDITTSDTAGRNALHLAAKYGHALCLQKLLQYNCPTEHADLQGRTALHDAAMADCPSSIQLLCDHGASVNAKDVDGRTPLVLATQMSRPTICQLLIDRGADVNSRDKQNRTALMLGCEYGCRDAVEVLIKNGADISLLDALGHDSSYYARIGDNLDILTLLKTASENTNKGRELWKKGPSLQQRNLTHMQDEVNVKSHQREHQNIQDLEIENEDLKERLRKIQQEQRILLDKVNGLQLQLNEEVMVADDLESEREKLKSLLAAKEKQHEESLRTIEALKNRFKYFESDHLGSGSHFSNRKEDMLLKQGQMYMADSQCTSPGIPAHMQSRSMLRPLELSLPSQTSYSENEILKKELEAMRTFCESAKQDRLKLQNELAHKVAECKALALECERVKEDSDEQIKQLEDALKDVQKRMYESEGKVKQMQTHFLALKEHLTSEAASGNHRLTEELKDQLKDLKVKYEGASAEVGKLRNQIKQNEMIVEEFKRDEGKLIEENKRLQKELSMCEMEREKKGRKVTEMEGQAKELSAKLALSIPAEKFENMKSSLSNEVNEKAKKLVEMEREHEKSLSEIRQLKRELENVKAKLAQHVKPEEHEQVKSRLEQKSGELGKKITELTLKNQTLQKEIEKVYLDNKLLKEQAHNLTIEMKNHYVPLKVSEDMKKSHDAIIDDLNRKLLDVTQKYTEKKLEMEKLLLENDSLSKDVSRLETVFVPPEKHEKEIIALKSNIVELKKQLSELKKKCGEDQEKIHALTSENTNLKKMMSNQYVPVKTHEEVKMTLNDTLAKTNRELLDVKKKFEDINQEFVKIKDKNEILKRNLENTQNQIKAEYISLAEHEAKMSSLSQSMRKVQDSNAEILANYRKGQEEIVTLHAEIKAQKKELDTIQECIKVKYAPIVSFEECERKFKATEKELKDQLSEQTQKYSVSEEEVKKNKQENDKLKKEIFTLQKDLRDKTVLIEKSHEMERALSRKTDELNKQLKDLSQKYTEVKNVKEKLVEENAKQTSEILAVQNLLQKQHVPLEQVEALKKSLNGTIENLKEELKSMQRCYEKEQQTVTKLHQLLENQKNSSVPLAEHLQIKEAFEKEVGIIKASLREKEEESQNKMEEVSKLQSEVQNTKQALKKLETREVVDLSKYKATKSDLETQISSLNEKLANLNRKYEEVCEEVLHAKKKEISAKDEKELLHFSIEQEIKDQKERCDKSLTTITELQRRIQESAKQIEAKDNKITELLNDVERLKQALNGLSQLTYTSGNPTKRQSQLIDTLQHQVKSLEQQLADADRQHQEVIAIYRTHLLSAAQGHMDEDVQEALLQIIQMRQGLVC
Sequence of UniProt Q15906 (Q15906 whole entry, looked up): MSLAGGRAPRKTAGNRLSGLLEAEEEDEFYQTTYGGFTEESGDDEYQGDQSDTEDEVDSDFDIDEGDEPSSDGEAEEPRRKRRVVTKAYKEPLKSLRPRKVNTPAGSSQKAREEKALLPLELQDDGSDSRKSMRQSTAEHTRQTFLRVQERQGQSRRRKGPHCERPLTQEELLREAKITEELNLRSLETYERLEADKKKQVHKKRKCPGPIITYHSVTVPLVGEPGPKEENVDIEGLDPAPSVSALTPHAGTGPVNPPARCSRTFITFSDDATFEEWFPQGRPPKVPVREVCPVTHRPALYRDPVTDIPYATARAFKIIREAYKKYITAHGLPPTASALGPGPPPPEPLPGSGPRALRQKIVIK
Sequence of UniProt P19544 (P19544 whole entry): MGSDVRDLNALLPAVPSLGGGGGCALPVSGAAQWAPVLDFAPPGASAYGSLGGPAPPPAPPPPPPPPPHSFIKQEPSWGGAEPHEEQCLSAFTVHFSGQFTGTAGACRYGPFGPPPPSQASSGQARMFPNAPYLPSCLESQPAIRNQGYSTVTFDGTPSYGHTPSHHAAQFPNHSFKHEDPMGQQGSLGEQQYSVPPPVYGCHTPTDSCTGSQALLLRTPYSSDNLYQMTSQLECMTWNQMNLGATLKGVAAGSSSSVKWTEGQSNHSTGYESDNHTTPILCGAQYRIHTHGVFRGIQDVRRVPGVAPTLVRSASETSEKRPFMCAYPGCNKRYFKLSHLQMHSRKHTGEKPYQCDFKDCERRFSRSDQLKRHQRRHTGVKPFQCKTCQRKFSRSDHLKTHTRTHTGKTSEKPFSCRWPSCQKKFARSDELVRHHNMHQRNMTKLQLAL

Target	probe-labelled cysteine peptide fold change (10 µM)	probe-labelled cysteine peptide fold change (50 µM)
UNK_Q9C0B0_100_YDEATGLCPEGDECPFLHR (UniProt Q9C0B0)	0.613	0.284
UBA7_P41226_223_DGDLVTFSGIEGMVELNDCDPR (UniProt P41226)	0.000986	0.0382
TRPM7_Q96QT4_1426_DQETVCSK (UniProt Q96QT4)	-0.118	-0.219
VPS72_Q15906_163_GPHCERPLTQEELLR (UniProt Q15906)	0.0992	-0.085
WT1_P19544_385_HTGVKPFQCK (UniProt P19544)	-0.144	-0.103
TRMT61A_Q96FX7_209_FCSFSPCIEQVQR (UniProt Q96FX7)	-0.023	-0.323
VCPIP1_Q96JH7_207+219_SQECLIPVHVDGDGHCLVHAVSR (UniProt Q96JH7)	-0.42	-1.06
XPC_Q01831_224_NNICSQPDLHAIGLSIIPAR (UniProt Q01831)	-0.0894	0.0467
TTC4_O95801_174_HFAEAVNWCDEGLQIDAK (UniProt O95801)	-0.0931	0.216
UNC13D_Q70J99_255_CREDQWYPLEPR (UniProt Q70J99)	-0.0799	-0.0552
UNK_Q9C0B0_299+308_CNDMQQSGSCPR (UniProt Q9C0B0)	0.0296	-0.132
VCP_P55072_105_LGDVISIQPCPDVK (UniProt P55072)	-0.0602	-0.113
VRK3_Q8IV63_128_TSCSPQK (UniProt Q8IV63)	0.0233	-0.142
WDR37_Q9Y2I8_329_TANLYDVETSELVHSLTGHDQELTHCCTHPTQR (UniProt Q9Y2I8)	0.0866	-0.193
VPS51_Q9UID3_226_AIQDDCQVITAR (UniProt Q9UID3)	-0.0611	0.0255
UNC45A_Q9H3U1_503_ALVGLCK (UniProt Q9H3U1)	0.0324	0.188
UIMC1_Q96RL1_121_AIAESLNSCRPSDASATR (UniProt Q96RL1)	0.14	-0.0493
UBE2Z_Q9H832_243_NYNECIR (UniProt Q9H832)	-0.049	-0.0648
TXNL1_O43396_135+149_AGCECLNESDEHGFDNCLR (UniProt O43396)	0.0914	-0.234
VPS13C_Q709C8_2276+2289_GIEHSLIEENCGVVVESIQVTLECGLGHR (UniProt Q709C8)	0.105	-0.00969
TYW1B_Q6NUM6_581_ELVDLIPEYEIACEHEHSNCLLIAHR (UniProt Q6NUM6)	0.268	0.256

Target	probe-labelled cysteine peptide fold change (10 µM)	probe-labelled cysteine peptide fold change (50 µM)
USP4_Q13107_7_AEGGGCR (UniProt Q13107)	0.644	0.609
TTC37_Q6PGP7_1162_CLLTSAIYALQGR (UniProt Q6PGP7)	-0.13	-0.0818
UBR2_Q8IWV8_1360_ILSDEDKPLFGPLPCR (UniProt Q8IWV8)	-0.139	-0.289
WDR11_Q9BZH6_411_NSSSGVSPLYSPVSFCGIPVGVLQNK (UniProt Q9BZH6)	-0.0944	-0.0348
VPS13B_Q7Z7G8_3937_VACDVEVDGVR (UniProt Q7Z7G8)	0.0676	-0.592
WAPL_Q7Z5K2_891_ALQHCEELIQQYNR (UniProt Q7Z5K2)	0.739	0.496
USP40_Q9NVE5_50_NQGGTCYLNSLLQTLHFTPEFR (UniProt Q9NVE5)	-0.26	-0.513
TXNIP_Q9H3M7_36_VIVEVCEVTR (UniProt Q9H3M7)	0.136	0.375
UACA_Q9BZF9_481_ALALECER (UniProt Q9BZF9)	-0.0367	0.0956
TUBG1_P23258_316_QTNHCYIAILNIIQGEVDPTQVHK<|>TUBG2_Q9NRH3_316_QTNHCYIAILNIIQGEVDPTQVHK (UniProt Q9NRH3+P23258)	0.00794	-0.013
WDR12_Q9GZL7_185_ALHCCR (UniProt Q9GZL7)	0.0665	0.103
UBR4_Q5T4S7_1662_LCTFTITQK (UniProt Q5T4S7)	-0.119	-0.0801
TRMT1_Q9NXH9_351_QALVFQCVGCGAFHLQR (UniProt Q9NXH9)	0.147	0.318
TUBA1B_P68363_213_SKLEFSIYPAPQVSTAVVEPYNSILTTHTTLEHSDCAFMVDNEAIYDICRR<|>TUBA4A_P68366_213_SKLEFSIYPAPQVSTAVVEPYNSILTTHTTLEHSDCAFMVDNEAIYDICRR<|>TUBA1A_Q9BQE3_213_SKLEFSIYPAPQVSTAVVEPYNSILTTHTTLEHSDCAFMVDNEAIYDICRR (UniProt Q9BQE3+P68366+P68363)	0.181	-0.0591
WDHD1_O75717_781_CVELADLMTQNAVNLAIK (UniProt O75717)	0.0994	0.0632
WDFY4_Q6ZS81_1763_HHQEEVLQAGLCTEGALLLLEMLK (UniProt Q6ZS81)	0.571	0.181
UBR4_Q5T4S7_4839+4841_QMEELIEEPGLTCCICR (UniProt Q5T4S7)	0.337	0.209
TXNRD1_Q16881_625_QLDSTIGIHPVCAEVFTTLSVTK (UniProt Q16881)	0.301	0.194
USP34_Q70CQ2_2033_CQVADMK (UniProt Q70CQ2)	0.0209	0.0671
TTC37_Q6PGP7_600_DFNCWESLGEAYLSR (UniProt Q6PGP7)	0.0103	-0.0643
